According to PubChem BioAssay:
Calls of active or inactive are those of the source. Unless noted, no stated cut-off is given here; in the data, active means inhibition above about 80%; inactive means the rest.

What was measured:
[1] = P. berghei load reduction in hepatocytes – cell-based, HepG2, luciferase luminescence, HepG2 viability, primary screen (AID 624349; in the data active means parasite load remaining mostly below about 12%, no sharp cut-off; inactive means mostly above about 10%;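 further: 100% = mean of DMSO negative control wells on the same plate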); settings: P. berghei liver stage in HepG2, luciferase luminescence, concentration not given here; parasite load remaining: stronger effect = lower value; viability: measured here: HepG2 viability without parasites
[2] = system: Aerobactin synthetase IucA (Klebsiella pneumoniae); test: inhibition of K. pneumoniae IucA enzyme – biochemical, Tocris library, absorbance (AID 1345561; call rule not given here;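 further: 100% = enzyme without compound and 0% = no enzyme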); settings: purified IucA enzyme assay, absorbance (OD) read-out; stronger effect = lower value;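 tested at 8 µM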
[3] = viability loss with induced miR-34 in A549 – imaging, A549 dox-inducible miR-34, nuclei and caspase counts, primary screen (AID 1347080;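 active means compounds whose cell count with miR-34 switched on is under 0.7 times the count with it off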); settings: A549 miR-34 inducible, Hoechst nuclei count, 48 h
[4] = galactose survival enhancers in mitochondrial complex I cybrids – cell-based, galactose medium, ATP luminescence, primary screen (AID 1645843;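 active means z-score of at least 1.8 in each of two replicates, scored against plate mean and spread of sample wells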;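 further: positive z means more ATP and so rescue of galactose-driven cybrid death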); settings: complex I mutant cybrid cells, 72 h, stronger effect = higher value
[5] = growth inhibition, single agent or in combination, cell-based, chromothripsis tumors, cisplatin or BGB combos (AID 1671449); settings: LFS_MB_P medulloblastoma cells;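 further: cells exposed for 96 hours; 0% = vehicle DMSO and 100% = killing by high DMSO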
[6] = growth inhibition, single agent and combos, cell-based, chromothripsis tumors, cisplatin or BGB combos (AID 1671450); settings: HDN33 neuroblastoma cells, stronger effect = higher value;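 further: cells exposed to compound for four days; 0% = vehicle DMSO and 100% = cell killing by high DMSO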
[7] = growth inhibition, single agents and combos, ICB984, cell-based, cisplatin or BGB combos, synergistic combos for chromothripsis tumors (AID 1671451; call rule not given here;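 further: cells exposed for 96 hours before readout; 0% = vehicle DMSO and 100% = killing by high DMSO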); settings: ICB984 medulloblastoma cells, drug combinations, stronger effect = higher value
[8] = growth inhibition, single agents and combos, HTB85, cell-based, BGB or cisplatin IC20 combos, synergistic combos for chromothripsis tumors (AID 1671453); settings: HTB85 osteosarcoma cells, drug combinations, stronger effect = higher value;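 further: cells exposed for 96 hours before readout; 0% = vehicle DMSO and 100% = high DMSO killing control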
[9] = stronger effect = lower value, cell number ratio, induced over uninduced
[10] = measured here: relative caspase fold change +Dox/-Dox
[11] = measured here: total cells with miR-34 induction, stronger effect = lower value
[12] = measured here: total cells without miR-34 induction
[13] = at 0.5 µM, stronger effect = higher value
[14] = measured here: combination with BGB IC20, at 0.005 µM
[15] = measured here: combination with BGB IC40, at 0.005 µM
[16] = measured here: combination with BGB IC40, at 0.05 µM
[17] = measured here: combination with cisplatin, at 0.5 µM, stronger effect = higher value
[18] = measured here: combination with cisplatin, at 5 µM, stronger effect = higher value
[19] = measured here: with BGB IC20 combination, at 0.5 µM
[20] = measured here: with cisplatin IC20 combination, at 0.5 µM
[21] = measured here: 5 uM single agent, at 5 µM
[22] = measured here: with BGB IC20, at 0.5 µM
[23] = measured here: with BGB IC20, at 5 µM
[24] = measured here: with cisplatin IC20, at 0.5 µM
[25] = measured here: with cisplatin IC20, at 5 µM

**Q.** With `O=c1cc(N2CCOCC2)oc2c1ccc1ccccc12` as the compound, how does the parasite load remaining [1] read?
**A.** 36.5% (inactive)

**Q.** What about the viability [1] of the same compound?
**A.** 108%

**Q.** And the remaining activity [2]?
**A.** 119% (inactive)

**Q.** And the fold change [3, 9]?
**A.** 1.08 (inactive)

**Q.** And the fold change [3, 10]?
**A.** 1.44

**Q.** And the cell count [3, 11]?
**A.** 6910

**Q.** And the cell count [3, 12]?
**A.** 6380

**Q.** What about the z-score [4] of the same compound?
**A.** 1.36 (inactive)

**Q.** And the inhibition [5, 13]?
**A.** -16% (inactive)

**Q.** What about the inhibition [5, 14] of the same compound?
**A.** -21.9%

**Q.** And the inhibition [5, 15]?
**A.** 39.3%

**Q.** What about the inhibition [5, 16] of the same compound?
**A.** -14.5%

**Q.** What about the inhibition [5, 17] of the same compound?
**A.** -18.2%

**Q.** And the inhibition [5, 18]?
**A.** 6.61%

**Q.** What about the inhibition ([6]; BGB combo, at 5 µM) of the same compound?
**A.** -27.9%

**Q.** What about the inhibition ([6]; at 0.5 µM) of the same compound?
**A.** 5.72% (inactive)

**Q.** What about the inhibition ([6]; cisplatin combo, at 5 µM) of the same compound?
**A.** -6.14%

**Q.** And the inhibition [6, 19]?
**A.** -2.44%

**Q.** And the inhibition [6, 20]?
**A.** 15.8%

**Q.** What about the inhibition ([6]; single agent, at 5 µM) of the same compound?
**A.** 4.04%

**Q.** What about the inhibition ([7]; BGB IC20 combo, at 0.005 µM) of the same compound?
**A.** 3.18%

**Q.** And the inhibition ([7]; BGB IC40 combo, at 0.005 µM)?
**A.** -0.874%

**Q.** What about the inhibition ([7]; BGB IC40 combo, at 0.05 µM) of the same compound?
**A.** -4.91%

**Q.** What about the inhibition ([7]; at 0.5 µM) of the same compound?
**A.** -11.2% (inactive)

**Q.** What about the inhibition ([7]; cisplatin combo, at 0.05 µM) of the same compound?
**A.** -10.2%

**Q.** And the inhibition ([7]; cisplatin combo, at 0.5 µM)?
**A.** -14.9%

**Q.** What about the inhibition ([7]; cisplatin combo, at 5 µM) of the same compound?
**A.** -15.9%

**Q.** What about the inhibition [7, 21] of the same compound?
**A.** 0.403%

**Q.** What about the inhibition ([8]; at 0.5 µM) of the same compound?
**A.** -0.76% (inactive)

**Q.** And the inhibition [8, 22]?
**A.** 5.35%

**Q.** What about the inhibition [8, 23] of the same compound?
**A.** 11.2%

**Q.** What about the inhibition [8, 24] of the same compound?
**A.** -3.29%

**Q.** What about the inhibition [8, 25] of the same compound?
**A.** 1.5%

**Q.** And the inhibition ([8]; single agent, at 5 µM)?
**A.** 5%

**Q.** Which remaining activity [2] does the source give for `O=c1[nH]cnc2ccccc12` here?
**A.** 102% (inactive)

**Q.** And the fold change [3, 9]?
**A.** 0.942 (inactive)

**Q.** And the fold change [3, 10]?
**A.** 1.88

**Q.** And the cell count [3, 11]?
**A.** 8900

**Q.** And the cell count [3, 12]?
**A.** 9450

**Q.** What about the z-score [4] of the same compound?
**A.** -0.085 (inactive)

**Q.** What about the inhibition [5, 13] of the same compound?
**A.** -17.1% (inactive)

**Q.** What about the inhibition [5, 14] of the same compound?
**A.** -35.2%

**Q.** What about the inhibition [5, 15] of the same compound?
**A.** -30.5%

**Q.** And the inhibition [5, 16]?
**A.** -20.2%

**Q.** And the inhibition [5, 17]?
**A.** -41%

**Q.** What about the inhibition [5, 18] of the same compound?
**A.** -52.6%

**Q.** What about the inhibition ([6]; BGB combo, at 5 µM) of the same compound?
**A.** -24.4%

**Q.** And the inhibition ([6]; at 0.5 µM)?
**A.** -4.24% (inactive)

**Q.** And the inhibition ([6]; cisplatin combo, at 5 µM)?
**A.** 7.34%

**Q.** And the inhibition [6, 19]?
**A.** 2.06%

**Q.** What about the inhibition [6, 20] of the same compound?
**A.** -23.5%

**Q.** What about the inhibition ([6]; single agent, at 5 µM) of the same compound?
**A.** 3.32%

**Q.** What about the inhibition ([7]; BGB IC20 combo, at 0.005 µM) of the same compound?
**A.** -9.29%

**Q.** And the inhibition ([7]; BGB IC40 combo, at 0.005 µM)?
**A.** -31.8%

**Q.** What about the inhibition ([7]; BGB IC40 combo, at 0.05 µM) of the same compound?
**A.** -19.2%

**Q.** What about the inhibition ([7]; at 0.5 µM) of the same compound?
**A.** -16.4% (inactive)

**Q.** And the inhibition ([7]; cisplatin combo, at 0.05 µM)?
**A.** -23.5%

**Q.** What about the inhibition ([7]; cisplatin combo, at 0.5 µM) of the same compound?
**A.** -12.5%

**Q.** And the inhibition ([7]; cisplatin combo, at 5 µM)?
**A.** -22.5%

**Q.** And the inhibition [7, 21]?
**A.** -4.22%

**Q.** And the inhibition ([8]; at 0.5 µM)?
**A.** -3.81% (inactive)

**Q.** What about the inhibition [8, 22] of the same compound?
**A.** -2.72%

**Q.** And the inhibition [8, 23]?
**A.** 7.21%

**Q.** What about the inhibition [8, 24] of the same compound?
**A.** 2.1%

**Q.** What about the inhibition [8, 25] of the same compound?
**A.** -54.4%

**Q.** And the inhibition ([8]; single agent, at 5 µM)?
**A.** -7.3%

**Q.** For `CC[C@H](CO)Nc1nc(NCc2ccc(-c3ccccn3)cc2)c2ncn(C(C)C)c2n1`, which parasite load remaining [1] is on record?
**A.** 135% (inactive)

**Q.** What about the viability [1] of the same compound?
**A.** 85.7%

**Q.** And the remaining activity [2]?
**A.** 108% (inactive)

**Q.** And the fold change [3, 9]?
**A.** 1.16 (inactive)

**Q.** What about the fold change [3, 10] of the same compound?
**A.** 0.699

**Q.** What about the cell count [3, 11] of the same compound?
**A.** 1900

**Q.** What about the cell count [3, 12] of the same compound?
**A.** 1650

**Q.** And the z-score [4]?
**A.** -0.89 (inactive)
